Compound in this assay: Nc1ncnc2c1ncn2[C@@H]1O[C@H](COP(=O)(O)OP(=O)(O)OP(=O)(O)O)[C@@H](O)[C@H]1O [adenosine 5'-triphosphate]
Description: log2 fold change of tryptic peptide abundance, ligand vs vehicle (limited proteolysis) (log2 ratio); higher = more trypsin-susceptible (destabilized). Particulars: ligand concentration: 5 mM; sample: E. coli desalted lysate; replicate design: treated before aliquoting. As for the experimental part: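 HT-PELSA: desalted E. coli K-12 BW25113 lysate (with 12 mM MgCl2) incubated with 5 mM ATP (pH 7) or water for 30 min at 25 C, then a 4 min trypsin pulse at 22 C. Peptides were quantified by DIA-MS (4 replicates). Value is the peptide log2 fold change (treated/control); negative = stabilized. Scale: negative = ligand-stabilized region.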
With “UniProt P77399 (peptide sequence: TQGNYPATER, peptide start residue: 240)”, the log2 fold change was -0.418.
As to “UniProt P0ACL0 (peptide sequence: IILAGGELR, peptide start residue: 137)”, the log2 fold change is -0.596.
Then “UniProt P31548 (peptide sequence: LPGELSGGQR, peptide start residue: 126)”, with -0.702; and “UniProt P36879 (peptide sequence: TYPGGVQALR, peptide start residue: 13)”, with -3.15; and “UniProt P33919 (peptide sequence: LLGLTATPFR, peptide start residue: 146)”, with -1.8.
To “UniProt P64636 (peptide sequence: EDTIPFLEALK, peptide start residue: 96)” belongs 0.412; to “UniProt P35340 (peptide sequence: MTLTEIVAKIDTGAEKR, peptide start residue: 186)”, 1.22; to “UniProt P15081 (peptide sequence: AFDTLCQQGR, peptide start residue: 30)”, -0.599.
Then “UniProt Q59385 (peptide sequence: LVTDEGEK, peptide start residue: 327)”, with 1.76.
As for “UniProt Q46868 (peptide sequence: QVHESMPK, peptide start residue: 13)”, the log2 fold change was -0.305.
To “UniProt P07604 (peptide sequence: YAWPGNVR, peptide start residue: 410)” belongs -1.06.
For the target “UniProt P77499 (peptide sequence: SVNVGFSGGEK, peptide start residue: 141)”, the log2 fold change was -0.896.
Then “UniProt P37188 (peptide sequence: VNEIETYMDGVHLICTTAKVDR, peptide start residue: 41)”, with 0.402; and “UniProt P61887 (peptide sequence: FGVVEFDDNFR, peptide start residue: 143)”, with -0.44.
Then “UniProt P37636 (peptide sequence: QDYDTAR, peptide start residue: 137)”, with 0.264; and “UniProt P77536 (peptide sequence: MVDELGHWEEWRDR, peptide start residue: 41)”, with -0.517; and “UniProt P17846 (peptide sequence: IHKGDFR, peptide start residue: 385)”, with 1.23.
To “UniProt P77306 (peptide sequence: TLSPEDLR, peptide start residue: 123)” belongs 0.57; to “UniProt P19323 (peptide sequence: ELENVIER, peptide start residue: 600)”, -0.833.
Take “UniProt P07648 (peptide sequence: VKAHLTCLHTR, peptide start residue: 776)”: the log2 fold change worked out at 1.26.
To “UniProt P39359 (peptide sequence: EGDLATAATLNKK, peptide start residue: 229)” belongs -1.33.
As for “UniProt P33667 (peptide sequence: MIGSNHLPECLR, peptide start residue: 220)”, the log2 fold change worked out at 0.32.
In the case of “UniProt P77689 (peptide sequence: INSLAMPVKNEVCDTR, peptide start residue: 270)”, the log2 fold change turned out to be 1.09.
To “UniProt P15005 (peptide sequence: LAYLLTGEK, peptide start residue: 214)” belongs -1.01; to “UniProt P13857 (peptide sequence: TVQGNVMLHQR, peptide start residue: 54)”, -0.406.
In the case of “UniProt P23331 (peptide sequence: TVVYTAEIDDR, peptide start residue: 33)”, the log2 fold change is -1.64.
Then “UniProt P28861 (peptide sequence: ETAAGSLTGR, peptide start residue: 175)”, with -1.31; and “UniProt P15977 (peptide sequence: RKLSATLESMFADDGVNK, peptide start residue: 661)”, with -0.78; and “UniProt P0AG14 (peptide sequence: VNNLSEQYK, peptide start residue: 44)”, with -0.765.
To “UniProt P16095 (peptide sequence: VGIGPSSSHTVGPMK, peptide start residue: 10)” belongs 0.369; to “UniProt P0A9K7 (peptide sequence: HVGGDELDKLLAGK, peptide start residue: 224)”, -0.493; to “UniProt P15047 (peptide sequence: IGMSAYGASK, peptide start residue: 139)”, -1.47.
Then “UniProt Q46856 (peptide sequence: IDAAIAATR, peptide start residue: 323)”, with -1.68; and “UniProt P0AB77 (peptide sequence: AGMDSHGFGMASVR, peptide start residue: 67)”, with -0.449.
In the case of “UniProt P04825 (peptide sequence: GLENLSGDLYEK, peptide start residue: 853)”, the log2 fold change is -0.937.
To “UniProt P0AA39 (peptide sequence: NILQSGER, peptide start residue: 198)” belongs -0.653.
To “UniProt P03813 (peptide sequence: YTMEQDFYR, peptide start residue: 127)” belongs -0.699; to “UniProt P77258 (peptide sequence: DENGQAIR, peptide start residue: 136)”, -0.737.
Then “UniProt P31142 (peptide sequence: GHIPGALNVPWTELVR, peptide start residue: 194)”, with -0.763.

The record behind these values is the supplement of paper PMC12819154, “High-throughput peptide-centric local stability assay extends protein–ligand identification to membrane proteins, tissues and bacteria” (Nature Structural & Molecular Biology, 2025).
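Further: lysate desalted by size exclusion to strip endogenous ATP, peptide intensities built from DIA-NN precursor signals, and peptides missing any value discarded before comparison.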
